Structures can show the parent of a compound that is named as a salt.
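Further: flow cytometry read-out as median GFP intensity of gated cells, compounds added 30 min before Hh-conditioned or mock medium, mock-treated cells serving as unstimulated baseline.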

The first test concerns Drosophila S2 cl14 SmoIP sensor cells. Description: normalized SmoIP GFP fluorescence (untreated unstimulated = 0%, untreated Hh-stimulated = 100%); higher = more Smo activation sensor fluorescence. The note with it: stimulation: Hh conditioned medium (+Hh); compound concentration: 2 uM; 24 h.
Regarding `COc1cc2c(cc1OC)[C@@H]1Cc3ccc(OC)c(OC)c3CN1CC2` [rotundine], the “normalized SmoIP GFP fluorescence” value was determined as 160%.

For `O=C(/C=C\n1cnc(-c2cc(C(F)(F)F)cc(C(F)(F)F)c2)n1)N1CC(F)(F)C1`, the “normalized SmoIP GFP fluorescence” value stood at 118%. Still for that read-out and setting: next, `C[C@]1(O)C[C@@H](c2nc(-c3ccc4ccc(-c5ccccc5)nc4c3)c3c(N)nccn32)C1`: 108%. Consider `Cc1ccc(F)c(NC(=O)Nc2ccc(-c3cccc4[nH]nc(N)c34)cc2)c1`, for which the “normalized SmoIP GFP fluorescence” value worked out at 115%. Take `c1ccc(CC2=NCCN2)cc1` [tolazoline-hcl]: the “normalized SmoIP GFP fluorescence” value is 103%.

Staying with this test, now noted: stimulation: mock conditioned medium (-Hh); compound concentration: 2 uM; 24 h.
For `C=C1C(=O)O[C@@H]2/C=C(\C)CC/C=C(\C)CC[C@@H]12` [Costunolide], the “normalized SmoIP GFP fluorescence” value is 27.4%. Take `COc1cc2c(Oc3ccc4[nH]c(C)cc4c3F)ncnc2cc1OCCCN1CCCC1` [Cediranib]: the “normalized SmoIP GFP fluorescence” value is 52.4%. The same measure, in the same setting: in the case of `NC(=O)c1cn(Cc2c(F)cccc2F)nn1` [Rufinamide] it was 1.89%; in that of `COc1cc2nccc(Oc3ccc(NC(=O)C4(C(=O)Nc5ccc(F)cc5)CC4)cc3)c2cc1OC`, 3.51%; in that of `COc1cc2c(cc1OC)[C@@H]1Cc3ccc(OC)c(OC)c3CN1CC2` [rotundine], 12.5%.

`O=C(/C=C\n1cnc(-c2cc(C(F)(F)F)cc(C(F)(F)F)c2)n1)N1CC(F)(F)C1`: the “normalized SmoIP GFP fluorescence” value was -0.264%.

For the molecule `CCOC(=O)Nc1cc(-c2ccc(C)c(NS(C)(=O)=O)c2)nn2c(C)nnc12` [bromosporine], the “normalized SmoIP GFP fluorescence” value was 49.9%. For the molecule `C[C@]12CC[C@@H]3c4ccc(O)cc4C[C@@H](CCCCCCCCC[S+]([O-])CCCC(F)(F)C(F)(F)F)[C@H]3[C@@H]1CC[C@@H]2O` (stereo partly drawn) [Fulvestrant], the “normalized SmoIP GFP fluorescence” value worked out at 12.4%. As to `COCCCC/C(=N\OCCN)c1ccc(C(F)(F)F)cc1` [Fluvoxamine-maleate], the “normalized SmoIP GFP fluorescence” value amounted to 11%. In the case of `N#CC(=C(/N)Sc1ccccc1N)/C(C#N)=C(/N)Sc1ccccc1N`, the “normalized SmoIP GFP fluorescence” value was 23.1%. Same read-out and setting: next, `O=C(NOC[C@H](O)CO)c1ccc(F)c(F)c1Nc1ccc(I)cc1F`: 77.1%; `C[C@]1(O)C[C@@H](c2nc(-c3ccc4ccc(-c5ccccc5)nc4c3)c3c(N)nccn32)C1`: -11%.

As to `C[C@]12CCC3=C4CCC(=O)C=C4CC[C@H]3[C@@H]1CC[C@@]2(O)CC#N` [Dienogest], the “normalized SmoIP GFP fluorescence” value worked out at 10.2%. For `NC(=S)N/N=C/c1ncccc1N` [triapine], the “normalized SmoIP GFP fluorescence” value is -3.71%. Turning to `O=c1c(-c2ccc(O)cc2)coc2cc(O)cc(O)c12` [Genistein], the “normalized SmoIP GFP fluorescence” value was -0.804%. `Cc1ccc(F)c(NC(=O)Nc2ccc(-c3cccc4[nH]nc(N)c34)cc2)c1`: the “normalized SmoIP GFP fluorescence” value stood at 0.274%. On to `O=C(/C=C/c1ccc(CN(CCO)CCc2c[nH]c3ccccc23)cc1)NO`, for which the “normalized SmoIP GFP fluorescence” value was found to be 79.7%. In the case of `CCOc1cc(CC(=O)N[C@@H](CC(C)C)c2ccccc2N2CCCCC2)ccc1C(=O)O` [Repaglinide], the “normalized SmoIP GFP fluorescence” value stood at 6.52%. Take `COc1ccc(S(=O)(=O)N(C(C)=O)c2ccccc2/C=C/c2cc[n+]([O-])cc2)cc1`: the “normalized SmoIP GFP fluorescence” value came out at 1.03%.

For the molecule `CCOc1ccn(-c2ccc(F)cc2)c(=O)c1C(=O)Nc1ccc(Oc2ccnc(N)c2Cl)c(F)c1`, the “normalized SmoIP GFP fluorescence” value was -5.22%.

`CCN(CC)CC(=O)Nc1c(C)cccc1C` [Lidocaine]: the “normalized SmoIP GFP fluorescence” value stood at 2.97%. Regarding `C=CC[N+]1([C@H]2C[C@H]3[C@@H]4CC[C@H]5C[C@H](O)[C@@H](N6CCOCC6)C[C@]5(C)[C@H]4CC[C@]3(C)[C@H]2OC(C)=O)CCCC1` [Rocuronium-bromide], the “normalized SmoIP GFP fluorescence” value was found to be 10.2%. As for `COC(=O)N[C@H](C(=O)N[C@@H](Cc1ccccc1)[C@@H](O)CN(Cc1ccc(-c2ccccn2)cc1)NC(=O)[C@@H](NC(=O)OC)C(C)(C)C)C(C)(C)C` [Atazanavir], the “normalized SmoIP GFP fluorescence” value was -0.0496%. Take `Oc1nc(-c2ccc(C(F)(F)F)cc2)nc2c1CSCC2`: the “normalized SmoIP GFP fluorescence” value was determined as 5.66%.

Regarding `COc1ccccc1N1CCN(CC(O)COc2cccc3ccccc23)CC1` (stereo not drawn) [Naftopidil-Dihydrochloride], the “normalized SmoIP GFP fluorescence” value was -1.88%. Turning to `Cc1[nH]c2ccccc2c1CCNCc1ccc(/C=C/C(=O)NO)cc1`, the “normalized SmoIP GFP fluorescence” value worked out at 81.3%.

Regarding `N#C/C(=C\c1ccc(O)c(O)c1)C(=O)NCc1ccccc1`, the “normalized SmoIP GFP fluorescence” value is 9.54%. As to `C[C@H](NCc1ccc(OCc2cccc(F)c2)cc1)C(N)=O` [Safinamide-mesilate], the “normalized SmoIP GFP fluorescence” value came out at 4.04%. As to `N=C(N)Nc1ccc(C(=O)Oc2ccc3cc(C(=N)N)ccc3c2)cc1` [Nafamostat-mesylate], the “normalized SmoIP GFP fluorescence” value stood at 16.2%. On to `CC(C)C[C@H](NC(=O)[C@@H](NC(=O)c1cccc(-c2ccccc2)n1)[C@@H](C)O)B(O)O`, for which the “normalized SmoIP GFP fluorescence” value turned out to be 64.4%. With `COc1ccc2cc(-c3nc(-c4ccc([S+](C)[O-])cc4)[nH]c3-c3ccncc3)ccc2c1` (stereo not drawn) [Tie2-kinase-inhibitor], the “normalized SmoIP GFP fluorescence” value is 21.9%. On the same count and under the same terms, next, `Cc1nc(N)sc1-c1ccnc(Nc2ccc(N3CCOCC3)cc2)n1`: 94.3%. `c1cn2cc(-c3ccc4cn[nH]c4c3)nc(Nc3ccc(N4CCOCC4)cc3)c2n1`: the “normalized SmoIP GFP fluorescence” value is 2.97%. Consider `CCc1cc(Nc2nccc(-c3c(-c4ccc(OC)c(C(=O)Nc5c(F)cccc5F)c4)nc4ccccn34)n2)c(OC)cc1N1CCC(N2CCN(S(C)(=O)=O)CC2)CC1`, for which the “normalized SmoIP GFP fluorescence” value is 25.3%. For the molecule `c1cnc2cc3c(cc2n1)[C@@H]1CNC[C@H]3C1` [Varenicline-tartrate], the “normalized SmoIP GFP fluorescence” value stood at 2.97%. As for `OC(CCN1CCCCC1)(c1ccccc1)C1CC2C=CC1C2` (stereo not drawn) [Biperiden-hydrochloride], the “normalized SmoIP GFP fluorescence” value was 2.64%. Still for that read-out and setting: in the case of `c1ccc(CC2=NCCN2)cc1` [tolazoline-hcl] it was -1.74%. Regarding `Cc1cc(NC(=O)Nc2ccc(N(C)C)cc2)c2cc(F)cc(F)c2n1`, the “normalized SmoIP GFP fluorescence” value turned out to be 24.9%.

For the origin of these results see the supplement of paper PMC5662767.
